# Rows were chosen to be rich in hits. Some 4.2% of all compounds tested hit in one or more screens of this group.
# NALP3 yeast inh = NALP3 inhibition in yeast. Yeast reconstituted NLRP3/ASC/caspase-1, beta-gal luminescence, 24 h. inhibition, % at 10 µM. 330,000 tested, 0.39% active;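 active = inhibition of 50% or more; inactive = inhibition below 50%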;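 note: plate controls were induced DMSO wells for no effect and uninduced yeast grown without galactose for full effect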
# tim23-1 inh = tim23-1 yeast growth inhibition. AID 463212. 330,000 tested, 1.3% active. inhibition, % at 20 µM. S. cerevisiae tim23-1 growth, BacTiter-Glo luminescence, 24 h;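 active = growth inhibition of the mutant yeast at or above 50%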;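 note: temperature-sensitive mutant grown at 25 °C; plate controls were DMSO-treated mutant yeast for no effect and medium wells lacking yeast for full effect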
# TIM10 inh = TIM10 yeast growth inhibition | S. cerevisiae TIM10 strain growth, BacTiter-Glo luminescence, 24 h | inhibition, % at 10 µM | 330,000 tested, 1.4% active | AID 463195;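 active = inhibition of 40% or more at the single tested concentration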;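 note: wild-type TIM10 isogenic control strain grown at permissive 25 °C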
# tim10-1 inh = tim10-1 yeast growth inhibition | S. cerevisiae tim10-1 ts strain growth, BacTiter-Glo, 24 h | 330,000 tested, 2.2% active | inhibition, % at 20 µM;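 active = inhibition of at least 40%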;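 note: mutant grown at 25 °C; 0% = DMSO wells with yeast and 100% = wells holding no yeast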
# NALP1 inh = blocks the NALP1 inflammasome reconstituted in yeast | inhibition, % at 10 µM | S. cerevisiae NALP1/ASC/caspase-1 growth, X-gal OD620, 72 h | 280,000 tested, 0.61% active | AID 2071; in the data active = inhibition mostly above about 24%, no sharp cut-off; inactive = mostly below about 32%
# PfHsp90 set2 = growth inhibition of yeast expressing Plasmodium Hsp90; S. cerevisiae expressing PfHsp90, BacTiter-Glo ATP, 48 h; yeast lacking PDR1 and PDR3 efflux regulators; inhibition, % at 9.4 µM; 310,000 tested, 0.32% active;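 active = every replicate shows inhibition above about 80%, whatever the replicate mean, limit read from the data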;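 note: 0% = DMSO neutral controls and 100% = 20 µM radicicol positive controls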
# tim10 confirm = confirmation of TIM10 yeast growth inhibitors; shares compounds with TIM10 inh; S. cerevisiae tim10 strain growth, BacTiter-Glo luminescence, 24 h; inhibition, % at 10 µM; 4,600 tested, 63% active;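 active = inhibition of yeast growth at or above a set limit in either of two replicates at 10 µM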;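 note: this counterscreen used the strain with wild-type TIM10; 0% = yeast with DMSO and 100% = medium wells lacking yeast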
# * = called active by the depositor; / = not tested or not shown.
SMILES,NALP3 yeast inh,tim23-1 inh,TIM10 inh,tim10-1 inh,NALP1 inh,PfHsp90 set2,tim10 confirm
O=C(CSc1nncc2ccccc12)Nc1cccc(O)c1,23.4,12.6,1.2,6.8,15.6,9.8,/
CCc1cccc2c(C(=S)N3CCCC3)c[nH]c12,16.9,26.0,32.6,32.3,-20.6,-6.7,/
CCn1cc(/C=C(\NC(=O)c2cc(OC)c(OC)c(OC)c2)C(=O)NCCN2CCOCC2)c2ccccc21,5.5,-4.2,97.4*,14.0,14.8,26.2,0.0
O=C(COc1ccc2c(c1)CCC2)N1CCc2ccccc21,39.8,14.9,45.3*,21.4,14.4,/,36.8*
O=C(Nc1ccc(Cl)cc1)N1CCC(c2nc(-c3ccc(F)cc3)no2)CC1,38.3,20.2,48.4*,32.0,29.0,7.7,9.5
COc1ccc(NC(=S)NCCSc2ccc(C)cc2)c(OC)c1,20.1,44.2,45.8*,25.5,/,0.7,-14.8
CCn1cc([N+](=O)[O-])c(C(=O)N2N=C3/C(=C/c4cccs4)CCCC3C2c2cccs2)n1 (stereo not given),11.6,27.3,41.1*,32.5,9.0,/,8.7
COc1nc(=O)n(C2CCCO2)cc1C (stereo not given),/,/,/,/,/,3.5,/
COc1cc2c(cc1OC)C(c1ccc(Cl)cc1)=NCC2,31.7,-4.1,8.3,-2.3,/,9.3,/
O=C(Nc1ccccc1C(F)(F)F)C1CCN(C(=O)c2cccs2)CC1,21.8,8.2,15.5,-15.0,13.6,11.3,/
Cc1ccc2c(c1)N(C(C)C(=O)NCc1ccc3c(c1)OCO3)C(=O)CO2 (stereo not given),4.4,16.7,-1.7,8.6,/,13.3,/
CCc1ccc(N(C(=O)c2ccco2)C(C(=O)NC2CCCC2)c2ccco2)cc1 (stereo not given),-0.9,22.5,41.5*,27.3,/,-61.6,-26.9
O=C(OCC#CCSc1nnc(-c2ccc([N+](=O)[O-])cc2)o1)c1cccs1,14.9,22.4,41.3*,36.2,15.6,-2.8,33.5*
Oc1ccc(Br)cc1/C=N/n1c(C2CCCCC2)n[nH]c1=S,1.6,49.8,44.4*,-2.6,-4.9,-16.4,56.5*
CC1CCCC(NC(=O)COC(=O)c2ccc([N+](=O)[O-])s2)C1C (stereo not given),32.4,-21.0,61.6*,-7.2,/,3.0,61.1*
COc1ccc(NC(=S)N2CCc3ccccc32)cc1OC,17.0,16.0,0.8,-0.6,-14.7,-27.0,/
CC1CCc2c(sc(NC(=O)CSc3ncn[nH]3)c2C#N)C1 (stereo not given),11.7,11.7,-3.1,-2.4,/,11.0,/
O=C(O)C1Sc2[nH]c(=O)sc2C2c3cc(Br)ccc3OC(=O)C12 (stereo not given),7.3,29.8,43.6*,22.4,/,21.9,33.2*
NC(=NCCc1ccccc1)NS(=O)(=O)c1ccccc1,10.6,9.6,7.1,5.4,10.7,-3.6,/
O=C(Nc1ccc(-c2cn3ccsc3n2)cc1)C1CC1,8.3,8.5,56.7*,17.2,1.5,37.3,26.5
Cc1ccc(C(=O)/C=C/c2ccc3c(c2)OCCO3)c(O)c1,22.5,47.6,52.1*,23.9,-15.6,16.3,51.5*
Cc1cccnc1NC(=O)c1ccc(COc2ccccc2)o1,-9.6,-3.2,7.2,13.6,5.0,-29.8,/
Cc1noc(C)c1S(=O)(=O)Nc1ccc2c(c1)C(=O)N([C@H](C)CO)C[C@H](C)[C@@H](CN(C)S(=O)(=O)c1ccccc1)O2,22.4,7.4,-2.1,-1.7,/,15.0,/
COc1ccc(CNC(=O)CSc2cccc3cccnc23)cc1,-5.4,-0.4,50.9*,13.7,/,2.4,11.9
CN1CCCC2(CCCN(Cc3nc(Cc4cccc(C(F)(F)F)c4)no3)C2)C1 (stereo not given),9.1,19.8,-1.0,6.6,-21.5,2.0,/
SMILES,NALP3 yeast inh,tim23-1 inh,TIM10 inh,tim10-1 inh,NALP1 inh,PfHsp90 set2,tim10 confirm
N/C(=N\OC(=O)c1ccc2ccccc2c1)c1ccccn1,5.2,13.0,44.7*,36.3,-2.8,19.9,51.2*
Clc1ccc(-c2noc(CSc3nnc(-c4ccncc4)n3-c3ccccc3)n2)cc1,23.9,24.6,47.8*,14.5,9.4,12.5,36.2*
O=C(/C=C/c1ccc2c(c1)OCO2)NCCSCc1ccc(Cl)cc1Cl,25.5,13.4,40.5*,37.0,4.5,-30.9,2.8
Oc1cccc2c(NC(=S)Nc3ccc(SC(F)F)cc3)cccc12,41.1,47.5,52.1*,38.2,26.5,-23.3,41.7*
COc1ccc(CNC(=O)Nc2cccc(Cl)c2)cc1,11.9,21.7,8.5,-26.5,-4.3,-8.0,/
O=C(Cc1ccc(S(=O)(=O)N2CCOCC2)s1)NCCc1ccc(F)cc1,12.7,6.5,2.7,15.3,/,10.5,/
N/C(=N\OC(=O)c1ccc2ccccc2c1)c1ccccc1Cl,25.5,15.3,84.2*,35.9,26.5,99.9*,84.6*
CC(=O)NC(c1cccc([N+](=O)[O-])c1)c1ccc2cccnc2c1O (stereo not given),15.4,35.8,-64.4,-16.2,5.0,33.1,/
COC(=O)C1C2C=CC3(CN(c4cccc(C)c4)C(=O)C13)O2 (stereo not given),8.4,3.5,94.2*,10.5,-1.3,5.9,-3.8
CCOc1ccc(S(=O)(=O)Nc2ccccc2C(=O)N(C)C2CCN(C)CC2)cc1,-8.4,13.8,6.9,2.1,/,-7.6,/
CC(C)Cn1cc(C(=O)N2CCN(c3ccccn3)CC2)c2c3ccccc3n(C)c2c1=O,5.1,25.1,44.5*,33.0,-4.5,-8.2,24.6
O=C(c1ccccc1O)N1N=C(c2ccccc2)CC1(O)C(F)(F)F (stereo not given),-5.7,33.7,45.9*,29.1,9.7,16.2,4.4
Cc1ccccc1C(=O)NC(=S)N(CCO)Cc1ccccc1,22.2,12.4,-6.0,3.8,-5.1,18.3,/
CN(C)/C(=N\S(=O)(=O)c1ccccc1)c1ccc(F)cc1,12.0,3.5,61.5*,-10.5,23.3,-19.4,0.1
O=C1CSC(c2cn(-c3ccccc3)nc2-c2cc3ccccc3oc2=O)N1Cc1ccco1 (stereo not given),2.2,26.8,42.3*,32.6,12.0,/,7.7
Cc1cc(C)nc(SCc2ccc(C(=O)N/N=C3\CC(C)CC(C)(C)C3)cc2)n1 (stereo not given),5.9,30.4,40.2*,25.7,16.5,-34.0,4.3
Cc1cccc(C(=O)NC(=S)Nc2c(C)n(C)n(-c3ccccc3)c2=O)c1,/,/,/,/,/,10.2,/
COCC(C)n1c(C)cc(C(=O)COC(=O)c2c(C)nn(-c3ccccc3)c2C)c1C (stereo not given),3.6,11.2,42.7*,35.2,10.3,27.9,-2.1
O=C(NC(=S)Nc1ccc(F)cc1)C1CCCCC1,26.7,41.8,14.6,22.9,6.1,4.9,/
Cc1ccc(S(=O)(=O)N2CCN(CN3C(=O)CC4(CCCC4)C3=O)CC2)cc1,20.0,-2.8,0.4,-3.1,/,/,/
CCN(C(=O)COC(=O)c1cc(=O)c2ccccc2o1)c1c(N)n(Cc2ccccc2)c(=O)[nH]c1=O,5.6,-1.7,-10.0,-15.1,/,/,/

# Assay outcomes deposited in PubChem by several laboratories.
